These results are taken from PubChem BioAssay.

The source made the active and inactive calls.

The nature of experiment [1]: optical density shifts of acrAB sulA E. coli – strain DRC41, OD650, 48 h, E. coli filamentation inducer project, primary screen (AID 1152).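 Further: E. coli MC1000 strain DRC41 lacking acrAB efflux pump and sulA.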 The settings on record: higher = more signal, called active from +8 up or from −8 down.
A short description of experiment [2]: probe aLefty1 binding on compound microarray – biochemical, small-molecule microarray, 635/667 nm fluorescence, primary screen (AID 1153).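 Further: score merges spot fluorescence with signal-to-noise ratio from the scanned slide images.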 The settings on record: higher = more signal.
A short description of experiment [3]: plasmodial surface anion channel blockers, osmotic lysis – cell-based, P. falciparum Indochina, OD700, 1 h, primary screen (AID 1154). The settings on record: P. falciparum Indochina infected RBC osmotic lysis, higher = more signal, called active from +8 up or from −8 down.
Experiment [4] in a line: plasmodial surface anion channel blockers, osmotic lysis – cell-based, P. falciparum Indochina, OD700, 2 h, primary screen (AID 1155).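 Further: lysis reports solute entry through the parasite surface anion channel PSAC.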 As to conditions: P. falciparum Indochina infected erythrocytes, higher = more signal, called active from +8 up or from −8 down.
The nature of experiment [5]: changes in parasitized red cell lysis, either direction – P. falciparum Indochina, OD700, 3 h, PSAC antagonist project, primary screen (AID 1156). The settings on record: P. falciparum-infected erythrocytes, osmotic lysis, higher = more signal, called active from +8 up or from −8 down.
Experiment [6] can be described thus: plasmodial surface anion channel blockers, osmotic lysis – cell-based, P. falciparum Indochina, OD700, 18 h, primary screen (AID 1157). The settings on record: P. falciparum Indochina infected erythrocytes, osmotic lysis OD700, 18 h; higher = more signal, called active from +8 up or from −8 down.
The nature of experiment [7]: S6 kinase pathway phospho-S6 level changes – cell-based, A549, cytoblot, luminescence, serum-stimulated, primary screen (AID 1158).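 Further: serum-stimulated A549 lung adenocarcinoma cells; signal is phosphorylated S6 detected by cytoblot immunostaining with HRP secondary.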 As to conditions: 5 h, higher = more signal.
For experiment [8], the target named is NADPH oxidase 2 (Homo sapiens) (UniProt P04839). Briefly: compounds shifting NOX2 Amplex Red fluorescence – cell-based, HEK293-NOX2, PMA-stimulated, NOX inhibitor project, primary screen (AID 1159). Further: test concentration not given here. The settings on record: 45 min, higher = more signal, called active from +8 up or from −8 down.
Experiment [9] concerns the target NADPH oxidase 4 (Homo sapiens) (UniProt Q9NPH5). Put plainly: compounds shifting NOX4 Amplex Red fluorescence – cell-based, HEK293-NOX4, tetracycline-induced, NOX inhibitor project, primary screen (AID 1160). The settings on record: HEK293-NOX4, Amplex Red H2O2 fluorescence, 45 min; higher = more signal, called active from +8 up or from −8 down.
Experiment [10] concerns the target NADPH oxidase 5 (Homo sapiens) (UniProt Q96PH1). Put plainly: compounds shifting NOX5 Amplex Red fluorescence – cell-based, HEK293-NOX5, NOX inhibitor project, primary screen (AID 1161). As to conditions: HEK293-NOX5, ionomycin, 45 min, higher = more signal.
Experiment [11] is described as follows: compound effects on lung adenocarcinoma cell viability – A549, calcein-AM fluorescence, 48 h, basal, profiling panel (AID 1162). Further: test concentration not given here. The settings on record: higher = more signal.
Experiment [12] in a line: compound effects on differentiated 3T3-L1 adipocyte viability – cell-based, 3T3-L1 adipocytes, calcein-AM fluorescence, 48 h, basal, profiling panel (AID 1163). Further: test concentration not given here. The settings on record: 3T3-L1 adipocytes viability, higher = more signal.
Experiment [13] can be described thus: compound effects on hepatocellular carcinoma cell viability – HepG2, calcein-AM fluorescence, 48 h, basal, profiling panel (AID 1164). Further: test concentration not given here. As to conditions: higher = more signal.
Experiment [14] in a line: compound effects on multiple myeloma cell viability – MM1S, calcein-AM fluorescence, 48 h, basal, profiling panel (AID 1165).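 Further: viability of MM1S multiple myeloma cells under basal unstimulated conditions; test concentration not given here.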 The settings on record: higher = more signal.
The nature of experiment [15]: calcein-AM signal in unstimulated myeloma cells – cell-based, calcein-AM fluorescence, 48 h, PK04 Diversity Set, profiling panel (AID 1166).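 Further: cells grown under basal conditions without added stimulus; test concentration not given here.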 The settings on record: RPMI8226 myeloma viability, higher = more signal.
Experiment [16] can be described thus: JC-1 mitochondrial signal, unstimulated HepG2 cells – cell-based, JC-1 fluorescence, 24 h, 100 nL compound, profiling panel (AID 1167). Further: test concentration not given here. The settings on record: HepG2 mitochondrial potential, higher = more signal.
Experiment [17] in a line: JC-1 mitochondrial signal, unstimulated adipocytes – cell-based, JC-1 fluorescence, 3T3-L1 adipocytes, 24 h, 100 nL compound, profiling panel (AID 1168). Further: test concentration not given here. The settings on record: JC-1 mitochondrial fluorescence, higher = more signal, called active from +8 up or from −8 down.
Experiment [18] in a line: JC-1 mitochondrial signal, unstimulated myeloma cells – cell-based, JC-1 fluorescence, RPMI8226, 24 h, 100 nL compound, profiling panel (AID 1169). Further: test concentration not given here. The settings on record: JC-1 mitochondrial potential fluorescence, higher = more signal.
Experiment [19] in a line: JC-1 mitochondrial signal, unstimulated MM1S myeloma – cell-based, JC-1 fluorescence, 24 h, 100 nL compound, profiling panel (AID 1170). Further: test concentration not given here. The settings on record: MM1S mitochondrial potential, higher = more signal.
Experiment [20] in a line: resazurin metabolic signal in A549 cells – cell-based, resazurin fluorescence, 24 h, PK04 Diversity Set, profiling panel (AID 1171). Further: test concentration not given here. The settings on record: A549 viability, higher = more signal, called active from +8 up or from −8 down.

NADPH oxidase 4 (Homo sapiens), sequence (Q9NPH5 whole entry, looked up): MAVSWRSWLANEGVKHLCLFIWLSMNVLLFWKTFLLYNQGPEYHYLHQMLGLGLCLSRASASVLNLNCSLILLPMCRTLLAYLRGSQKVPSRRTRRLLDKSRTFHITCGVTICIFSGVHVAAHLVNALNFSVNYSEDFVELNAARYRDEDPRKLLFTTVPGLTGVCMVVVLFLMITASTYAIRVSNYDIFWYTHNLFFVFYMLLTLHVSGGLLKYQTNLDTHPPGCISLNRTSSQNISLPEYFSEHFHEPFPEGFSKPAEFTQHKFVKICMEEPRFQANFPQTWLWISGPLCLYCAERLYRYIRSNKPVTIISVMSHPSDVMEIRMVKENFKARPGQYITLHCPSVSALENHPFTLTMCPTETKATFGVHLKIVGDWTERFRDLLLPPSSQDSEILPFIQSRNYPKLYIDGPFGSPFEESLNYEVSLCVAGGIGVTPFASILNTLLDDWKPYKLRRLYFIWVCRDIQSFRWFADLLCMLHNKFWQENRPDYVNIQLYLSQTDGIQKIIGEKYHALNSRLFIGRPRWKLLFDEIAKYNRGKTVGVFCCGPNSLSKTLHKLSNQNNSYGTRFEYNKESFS
NADPH oxidase 2 (Homo sapiens), sequence (P04839 whole entry, looked up): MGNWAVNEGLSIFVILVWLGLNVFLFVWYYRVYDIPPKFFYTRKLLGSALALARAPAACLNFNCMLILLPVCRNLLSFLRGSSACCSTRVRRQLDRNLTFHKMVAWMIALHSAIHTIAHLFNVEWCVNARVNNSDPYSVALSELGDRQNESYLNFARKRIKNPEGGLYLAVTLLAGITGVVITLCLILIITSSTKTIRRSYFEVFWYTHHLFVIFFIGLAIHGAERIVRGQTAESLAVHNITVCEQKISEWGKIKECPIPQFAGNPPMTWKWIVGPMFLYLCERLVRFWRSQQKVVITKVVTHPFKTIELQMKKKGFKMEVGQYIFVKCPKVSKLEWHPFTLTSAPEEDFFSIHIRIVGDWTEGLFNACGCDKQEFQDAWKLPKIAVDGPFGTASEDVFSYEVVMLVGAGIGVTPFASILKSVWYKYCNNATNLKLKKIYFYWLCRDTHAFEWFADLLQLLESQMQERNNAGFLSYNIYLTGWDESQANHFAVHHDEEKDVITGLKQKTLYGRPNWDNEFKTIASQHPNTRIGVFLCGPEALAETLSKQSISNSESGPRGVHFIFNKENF
NADPH oxidase 5 (Homo sapiens), sequence (Q96PH1 whole entry, looked up): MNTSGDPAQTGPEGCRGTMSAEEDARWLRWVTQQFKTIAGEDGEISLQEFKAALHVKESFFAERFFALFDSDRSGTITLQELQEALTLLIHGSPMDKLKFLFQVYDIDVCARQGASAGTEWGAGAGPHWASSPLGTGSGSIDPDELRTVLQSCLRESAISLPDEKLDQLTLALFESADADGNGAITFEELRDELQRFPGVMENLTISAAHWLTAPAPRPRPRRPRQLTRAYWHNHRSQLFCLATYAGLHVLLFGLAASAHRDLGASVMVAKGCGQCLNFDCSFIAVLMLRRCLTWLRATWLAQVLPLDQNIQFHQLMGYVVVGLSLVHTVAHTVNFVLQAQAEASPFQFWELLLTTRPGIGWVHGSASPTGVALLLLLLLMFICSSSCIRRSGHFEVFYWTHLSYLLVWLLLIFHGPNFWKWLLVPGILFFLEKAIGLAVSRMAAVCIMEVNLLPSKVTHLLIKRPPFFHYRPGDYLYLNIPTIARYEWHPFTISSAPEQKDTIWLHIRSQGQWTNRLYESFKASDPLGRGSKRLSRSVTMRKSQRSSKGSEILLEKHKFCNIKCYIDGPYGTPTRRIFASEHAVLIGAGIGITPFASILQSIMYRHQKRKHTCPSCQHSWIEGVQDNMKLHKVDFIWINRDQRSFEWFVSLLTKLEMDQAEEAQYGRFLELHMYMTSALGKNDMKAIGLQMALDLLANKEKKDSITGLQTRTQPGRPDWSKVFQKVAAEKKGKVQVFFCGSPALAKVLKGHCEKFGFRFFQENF

With `O=C1O[C@H](c2ccccc2)[C@H](c2ccccc2)N2[C@H]1[C@@H](C(=O)N1CCN(c3ncccn3)CC1)[C@]1(C(=O)Nc3ccccc31)[C@H]2c1ccc(O)cc1`, the z-score is 0.649 (inactive) in experiment [1]; 1.24 (inactive) in experiment [3]; 1.01 (inactive) in experiment [4]; -0.236 (inactive) in experiment [5]; 1.01 (inactive) in [6]; 0.0782 in experiment [7]. Besides, the z-score in [8] is 0.898 (inactive); in experiment [9], -1.54 (inactive); in experiment [10], 1.65; in [11] it was 0.947; in experiment [12] it was 1.36; in experiment [13], 0.406. Further, the z-score was -1.28 in experiment [14]; -4 in experiment [15]; -1.26 in [16]; 1.04 (inactive) in experiment [17]; -1.06 in [18]; 0.183 in experiment [19]. Also, the z-score in experiment [20] was 0.371 (inactive). Moreover, in experiment [2], the composite z-score was found to be 0.0262.

Regarding `C=CCNC(=O)[C@@H]1[C@H]2C(=O)O[C@H](c3ccccc3)[C@H](c3ccccc3)N2[C@H](c2ccc(O)cc2)[C@@]12C(=O)Nc1ccc(C#CC3(O)CCCCCC3)cc12`, the z-score in [1] is -0.418 (inactive); in experiment [3], 2.35 (inactive); in experiment [4], 0.275 (inactive); in experiment [5], 0.0479 (inactive); in experiment [6], 0.778 (inactive); in experiment [7] it was -0.339. For the same compound, the z-score in experiment [8] was 0.948 (inactive); in [9], 0.534 (inactive); in experiment [10], 1.19; in [11] it was -1.04; in [12], 0.889; in [13], -0.522. The z-score is -1.67 in [14]; -3.93 in experiment [15]; -2.28 in experiment [16]; -0.41 (inactive) in experiment [17]; -0.748 in experiment [18]; -0.188 in experiment [19]. The z-score in experiment [20] is 0.0696 (inactive). In experiment [2], the composite z-score is -0.196.

As for `CC(=O)n1cc(C(O)C2C=CC3C(=O)N(c4ccccc4)C(=O)C3N2Nc2ccccc2F)c2ccccc21` (stereo not given), the z-score in experiment [1] is 0.506 (inactive); in experiment [3], 8 (active); in [4], 1.04 (inactive); in experiment [5], 0.0784 (inactive); in experiment [6], -0.0595 (inactive); in [7], 0.988. The z-score in experiment [8] was -1.82 (inactive); in experiment [9] it was -3.23 (inactive); in [10], -0.614; in experiment [11], 0.512; in experiment [12], 0.23; in experiment [13], -0.798. Further, the z-score in experiment [14] is -0.834; in experiment [15], -0.056; in [16] it was -0.69; in experiment [17], -1.2 (inactive); in experiment [18] it was 0.408; in experiment [19], -1.41. Besides, in experiment [20], the z-score is 0.423 (inactive). Also, in experiment [2], the composite z-score is -0.147.

With `COC(=O)C1=CC(CCCO)=CC(C2CC2)N(Cc2cccc(OC(F)(F)F)c2)C=C1C(=O)OC` (stereo not given), the z-score in experiment [1] is -1.16 (inactive); in experiment [3], 3.22 (inactive); in [4] it was 0.455 (inactive); in experiment [5] it was -0.623 (inactive); in [6] it was 0.526 (inactive); in experiment [7], 0.204. The z-score in [8] is -0.179 (inactive); in experiment [9] it was -0.34 (inactive); in experiment [10], 0.973; in experiment [11], -0.851; in experiment [12], 0.589; in [13] it was 0.525. Besides, the z-score in experiment [14] was -0.525; in [15], -0.708; in [16] it was 1.18; in experiment [17], 0.767 (inactive); in experiment [18], -0.862; in experiment [19] it was -0.159. Besides, the z-score in experiment [20] is 0.644 (inactive). For the same compound, the composite z-score in experiment [2] amounted to 0.193.

With `COCCOC(=O)N1C(=O)[C@@]2(c3cc(C#CC4(O)CCCCCC4)ccc31)[C@H](C(=O)N1CCc3cc(OC)c(OC)cc3C1)[C@H]1C(=O)O[C@H](c3ccccc3)[C@H](c3ccccc3)N1[C@@H]2c1ccc(O)cc1`, the z-score in [1] is 1.27 (inactive); in experiment [3], 1.31 (inactive); in experiment [4], 0.735 (inactive); in [5] it was 1.89 (inactive); in [6], 0.712 (inactive); in experiment [7], 0.278. The z-score in [8] was 2.19 (inactive); in [9] it was 0.296 (inactive); in [10] it was 0.725; in experiment [11] it was -0.635; in experiment [12], 1.29; in experiment [13] it was 0.582. Further, the z-score is -1.06 in experiment [14]; -0.964 in experiment [15]; -0.145 in experiment [16]; -0.093 (inactive) in experiment [17]; -1.06 in experiment [18]; 0.318 in [19]. Further, the z-score in experiment [20] is -0.311 (inactive). For the same compound, the composite z-score in experiment [2] is 0.176.
